Source: PubChem
Only some compounds are listed: those with a hit (about 12% of all), similar ones and a draw of the others.
Cycloheximide cs = Cycloheximide Counterscreen for Small Molecule Inhibitors of Shiga Toxin. cell reporter, cycloheximide protein synthesis inhibition counterscreen. max response, %. actives 12% (n = 300,000). AID 2314, 2010; in the data active = max response mostly above about 13%, no sharp cut-off; inactive = mostly below about 14%; also: read at 38.3 µM for the half of the compounds with a filed dose; 0% is about no effect
Shiga toxin inh = A qHTS for Small Molecule Inhibitors of Shiga Toxin; Vero cells, Shiga toxin protein synthesis inhibition reporter; inhibition, % at 38.7 µM; actives 9.2% (n = 290,000); in the data active = inhibition mostly above about 28%, no sharp cut-off; inactive = mostly below about 43%; also: 0% is about no effect
Sm TGR block = qHTS Assay for the Inhibitors of Schistosoma Mansoni Peroxiredoxins; Schistosoma mansoni thioredoxin glutathione reductase (TGR), Q962Y6; purified TGR, DTNB reduction, TNB absorbance 405 nm; Potency, µM (doses to about 114 µM), without a hit: at the highest dose activity change, negative = inhibition, usual class: inhibitors; actives 3% (n = 360,000); AID 485364, 2010; active = well fitted inhibition curve with a large enough effect; inconclusive = small, poorly fitted or top-dose-only effect; inactive = no such curve, though single readings can be large or run the other way; also: potency is read from the fitted curve at half-maximal effect; % is scaled to controls: 0 for no effect and ±100 for the full control effect; nearly all actives have a fitted effect of over 60% in size
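TGR 20 nM + NADPH 100 uM (dispensed conc.), cpd preinc 15 min RT; start with NADPH (500 uM addition) then DTNB (15 mM addition). Kinetic TNB absorbance, 405 nm filter. Four-parameter Hill fit across titration.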
FMDV inh = High Throughput Screening for Foot and Mouth Disease Virus Antivirals; FMDV antiviral cell-based qHTS; Potency, µM (top dose mostly 57.9 µM), without a hit: at the highest dose activity change, negative = inhibition, most hits filed as inhibitors; actives 1.2% (n = 410,000); AID 1159524, 2015; calls by dose curve; tested in HEK293T cells; also: read-out not given here; potency is read from the fitted curve at half-maximal effect; % is scaled to controls: 0 for no effect and ±100 for the full control effect; nearly all actives have a fitted effect of over 45% in size
Starred values were filed as active, the others as inactive; ? = inconclusive; nt = no result given; [ ] = another dose, or the depositor's remark.

SMILES	Cycloheximide cs	Shiga toxin inh	Sm TGR block	FMDV inh
Cc1cccc(-n2nnc(C(=O)N3CCc4ccccc4C3)c2N)c1	29*	55*	4%	1%
O=C(CS(=O)(=O)c1ccccc1)Nc1nc2ccccc2s1	25*	23	-30%	-1%
COc1ccc(NC(=O)Nc2cc(C(C)(C)C)on2)cc1OC	-3	-17	-1%	-6%
Cc1c(Cl)cccc1NC(=O)Cn1nnc(-c2nc(-c3ccccc3)no2)c1N	nt	nt	-1%	2%
C=CCNc1nc(Nc2ccc([N+](=O)[O-])cc2)nc(N2CCCC2)n1	26*	-11	7%	?
O=C(Nc1ccc2c(c1)OCO2)c1cc(C2CC2)on1	34*	52*	-11%	19%
S=C(NCCc1ccncc1)Nc1cccc2ccccc12	1	6	14µM*	12%
O=C(COC(=O)c1ccccn1)c1ccc(Br)cc1	18	30	-33%	7%
Cc1ccc2nc(NC(=O)c3ccc(NS(=O)(=O)c4cccs4)cc3)sc2c1	29*	15	0%	27%
Cc1ccc(C(=O)CC2(O)C(=O)N(CN3CCOCC3)c3ccccc32)cc1 (configuration not stated)	18*	44*	-12%	20%
O=C(Nc1ccc(Br)cc1)Nc1cnccn1	22*	53*	-23%	23%
COc1ccc(N2Nc3n[nH]c(N)c3N2)cc1	43*	58*	-18%	69%
O=C1CCN(C(=O)Cc2ccccc2[N+](=O)[O-])CC1	1	-9	-16%	-4%
COc1ccccc1NC(=O)C1=C(C)Nc2nc3ccccc3n2C1c1cccc(Br)c1 (configuration not stated)	nt	nt	8%	?
COc1ccc(Cl)cc1-n1cc(-c2ccccc2)nc1SCC(=O)Nc1ccc(C)cc1	nt	nt	6%	-1%
CCOC(=O)c1sc(NC(=S)NC(=O)c2cccc(OC)c2)nc1C	10	5	?	11%
NC(=O)c1ccccc1NC(=O)COc1ccc2c(c1)OCO2	29*	85*	-1%	7%
COc1ccc(C(=O)NCC(=O)OCC(=O)NCCC2=CCCCC2)cc1	-3	29	7%	-19%
COc1ccc(CCNc2nc(SCc3ccccc3Cl)nc3ccccc23)cc1OC	nt	nt	4%	-27%
COc1ccc(-c2cc(C(F)F)n3ncc(C(=O)Nc4cc(C)on4)c3n2)cc1	28*	15	-16%	-29%
CN(c1ccccc1)S(=O)(=O)c1cccc(NC(=O)c2cccc(C#N)c2)c1	nt	nt	-2%	25µM*
O=C(OCC(=O)N1CCc2ccccc2C1)c1cccs1	47*	77*	-3%	68%
CCOC(=O)c1cc(-c2ccc(C)cc2)n(CCC(=O)Nc2cc(Cl)ccc2C)c1C	nt	nt	0%	-1%
CCCN1C2CCCC1CC(NC(=O)c1cc(OC)cc(OC)c1)C2 (configuration not stated)	-1	-2	-110%	-7%
COc1cccc(CN2CC(C(=O)N(C)Cc3[nH]c4ccccc4c3C)CCC2=O)c1 (configuration not stated)	-1	-1	-31%	-16%
SMILES	Cycloheximide cs	Shiga toxin inh	Sm TGR block	FMDV inh
Cc1ccc(NC(=O)C(Cc2ccccc2)NS(=O)(=O)c2cccc3nsnc23)c(C)c1 (configuration not stated)	nt	nt	-17%	40%
CCCCCOc1ccc(/C=C/C(=O)Nc2sc3c(c2C(=O)OCC)CCC3)cc1OC	nt	nt	-10%	-4%
O=C(Nc1nccs1)c1nc[nH]c1C(=O)N1CCN(c2ccccc2)CC1	nt	nt	nt	0%
CN(CC1CCOCC1)C(=O)CC1C(=O)NCCN1Cc1ccc(Cl)c(F)c1 (configuration not stated)	1	29	28µM*	-19%
Cc1csc(N/N=C/c2ccc(O)c([N+](=O)[O-])c2)n1	5	17	10µM*	56%
CN(C)/C=C/C(=O)c1cnc(-c2ccccn2)s1	36*	90*	-34%	63%
CS(=O)(=O)N1CCC[C@@]2(CCN(c3ccccn3)C2)C1	nt	nt	nt	-13%
Cc1ccc(NC(=O)CCC(=O)N2CCSc3ccccc32)cc1Cl	nt	nt	7%	-8%
C/C(CC(=O)Nc1cccc(C(F)(F)F)c1)=N\NC(=O)c1ccncc1	0	-1	-31%	-17%
CCOC(=O)c1cnc2ccc(Cl)cc2c1Nc1ccc(N2CCOCC2)cc1	nt	nt	4%	22µM*
COc1ccc(NC(=O)c2oc3ccccc3c2NC(=O)COc2ccc(F)cc2)c(OC)c1	nt	nt	-10%	-5%
Cc1cc(-c2ccccc2)nc(N/N=C/c2ccc(O)cc2)n1	nt	nt	0%	-27%
Cn1ccc(NC(=O)Nc2cccc([N+](=O)[O-])c2)n1	23*	39*	3%	28%
O=C(Nc1ccccc1C(F)(F)F)c1cc2ccccc2o1	32*	nt	1%	62%
Cc1cc2c(s1)c1cnn(Cc3ccc(S(C)(=O)=O)cc3)c(=O)c1n2C	10	6	nt	nt
Cc1ccc(O)c(N=NC2=C(O)CC(C)(C)CC2=O)c1	56*	56*	-19%	22%
O=C(CCSc1nc(-c2ccco2)cc(C(F)(F)F)n1)NCc1ccccn1	-3	-11	28µM*	-20%
O=S(=O)(c1ccccc1)N1CC1c1ccccc1 (configuration not stated)	47*	38*	-12%	108%
CCCCn1c(O)c(C(CC)=Nc2ccc(OCC)cc2)c(=O)[nH]c1=O	-2	-5	16%	?
O=C(COC(=O)c1c2c(nc3ccccc13)/C(=C\c1cccs1)CCC2)Nc1ccccc1	0	10	7%	-4%
O=C(OCc1nnc(-c2ccccc2)o1)c1ccc(Br)o1	nt	nt	-3%	-12%
O=C(Nc1ccc(Cl)cc1)Nc1ccccc1C(=O)O	23*	35	4%[57.1 µM]	-77%
CC(Sc1ccccn1)C(=O)Nc1ccc2c(c1)OCO2 (configuration not stated)	nt	nt	-16%	12%
CNC(=O)COC(=O)c1ccccc1NC(=O)c1ccco1	1	19	10%	-14%
Cc1ccc(-c2nc3cc(NC(=O)c4cc(Br)ccc4Cl)ccc3o2)cc1	nt	nt	1%	-18%
SMILES	Cycloheximide cs	Shiga toxin inh	Sm TGR block	FMDV inh
O=C(NN=C(Cc1ccccc1)Cc1ccccc1)C1CC1	21*	27	10%	8%
CCOc1cc(CNc2ccc(O)cc2)ccc1OCc1ccc(Cl)cc1Cl	26*	51*	?	?
COC(=O)c1ccc2nc(NC(=O)CCS(=O)(=O)c3ccccc3)sc2c1	-1	-1	-27%	-6%
CC(SCc1ccccc1)C(=O)Nc1ccccc1Br (configuration not stated)	42*	nt	4%	1%
C=CCOc1ccc(C(=O)NC2CCCCC2)cc1	21*	111*	-17%	51%
COc1ccc(-c2cn3ccc4ccccc4c3n2)cc1	37*	64*	-17%	-16%
Cc1sc2c(c1C)c(=O)n(-c1cccc(C(F)(F)F)c1)c(=O)n2Cc1ccc(F)cc1	nt	nt	0%	-11%
CNNC(=S)NCCC1=CCCCC1	16*	18	2%	23%
COc1ccc(-c2noc(-c3ccc(Cl)cc3)n2)cc1	25*	48*	-13%	25%
